We go through 40 compounds from PubChem BioAssay (NCI).

This is part of a sample that, as a whole, favours compounds with a hit. Of some 83,000 tested, about 20% had one in any assay.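 Cell lines were cultured in 96-well plates, exposed to a single compound concentration, and assessed for percent growth 48 hours later.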 The source made the active and inactive calls.

In this test the test system is HCC-2998 colon. The test can be described thus: NCI-60 one-dose screen, 48 h (100 = growth as untreated, 0 = no growth, -100 = all killed). The note with it: 10 µM unless noted. How it is done: Growth inhibition of the HCC-2998 human tumor cell line is measured as a screen for anti-cancer activity. Cells are grown in 96 well plates and exposed to the test compound for 48 hours. Compounds are tested at a single concentration, which is 10^-5 M for most compounds. The reported endpoint is percent growth (GI% or GIPRCNT), where numbers from 0 - 100% represent growth inhibition, and numbers from -100% - 0 represent cell death. For example, a value of 40 represents 60% growth inhibition. A value of 0 means no net growth occurred over the course of the experiment. A value of -40 indicates 40% of cells at the beginning of the experiment died by the end of the experiment. A value of -100 means all cells are dead at the end of the experiment.
NCI-60 Human Tumor Cell Lines Screen was performed using the standard one-dose NCI protocol, which is described in more detail at https://dtp.cancer.gov/discovery_development/nci-60/default.htm.
Compounds with GIPRCNT values below 10 were considered active. Activity score was based on GIPRCNT using the following formula: […]
Score is 0 for GIPRCNT values of 100 or above, 50 for GIPRCNT values of 0, and 100 for GIPRCNT values of -100.
On to `CC(=O)ON1CCCC(P(=O)(OCCSC(=O)C(C)(C)C)OCCSC(=O)C(C)(C)C)C1=O` (stereo not given), for which the growth was 11% (inactive).

With `CN1CCN(C(=O)[C@@]2(C)CC[C@]3(C)CC[C@]4(C)C(=CC[C@@H]5[C@@]6(C)CCC(=O)NC(C)(C)[C@@H]6CC[C@]54C)[C@@H]3C2)CC1`, the growth was 49% (inactive).

As to `COc1ccc(/C=C/C(=O)c2cc(OC)c(OC)c(OC)c2)cc1OCC(=O)Nc1nc2ccc(OC(F)(F)F)cc2s1`, the growth is 90.6% (inactive).

Consider `Cc1cccc[n+]1C1c2ccccc2-c2ccccc21`, for which the growth was 105% (inactive).

On to `[2H]C([2H])([2H])Oc1ccc(F)cc1/C=C/C(=O)/C=C(/C=C/c1cc(F)ccc1OC([2H])([2H])[2H])OB(F)F`, for which the growth was 114% (inactive).

Consider `O=c1c2ccccc2c(=O)c2c1sc1c(=O)c3ccc(O)cc3c(=O)c12`, for which the growth was -60.5% (active).

For the compound `COc1ccc(/C=C/c2ccc3ccccc3n2)c(OC)c1`, the growth was 72.4% (inactive).

On to `N#Cc1c(-c2ccccc2)nc(SCC(O)CN2CCOCC2)nc1N1CCOCC1` (stereo not given), for which the growth was 72.9% (inactive).

On to `Cc1ccc(/C=C(\C#N)n2nnc3cc(F)c(F)cc32)cc1`, for which the growth is -10.6% (active).

`Clc1ccccc1-c1cnn2cc(-c3ccccc3)cnc12`: the growth was 85.9% (inactive).

Take `N#CC1=C(N)Oc2ccc3ccccc3c2C1c1ccc([N+](=O)[O-])cc1` (stereo not given): the growth is 107% (inactive).

For `CCCCNC(=O)c1cc([N+](=O)[O-])cc(C2CCCCC2)c1O`, the growth is 25% (inactive).

As to `COc1cc(/C=N/Nc2ccc(Br)cc2)cc(OC)c1OC`, the growth was 45.7% (inactive).

For `CC[C@]12C=CCN3CC[C@@]4(c5ccc(OC)cc5N(C)[C@H]4[C@@](O)(C(=O)OC)[C@@H]1OC(=O)CCC[P+](c1ccccc1)(c1ccccc1)c1ccccc1)[C@@H]32`, the growth is -22.5% (active).

Take `FC(F)(F)Oc1cccc(-c2cnc3ccc(-c4ccncc4)nn23)c1`: the growth was 32.5% (inactive).

Turning to `C=CCn1c(SCC(=O)Nc2ccc(/C(C)=N/O)cc2)nnc1-c1cc(-c2ccc(S(N)(=O)=O)cc2)nc2ccccc12`, the growth is 101% (inactive).

Turning to `CNCc1cccc2c1OCCOCCOCCNS(=O)(=O)c1ccc(cc1)-c1cnc(N)c(n1)C(=O)N2`, the growth is 21.7% (inactive).

With `CCOC(=O)C(=CNc1cnc(Nc2ccc(N3CCOCC3)cc2)nc1Oc1ccc(OC)cc1)C(=O)OCC`, the growth was 91.7% (inactive).

For `Cn1cc(-c2nn3cc(-c4cccs4)nc3s2)c2cc(F)ccc21`, the growth was 66.8% (inactive).

With `O=C(O)COc1ccc(Cl)c(Cl)c1`, the growth was 106% (inactive).

As for `COc1cc(OC)cc(-c2ccc(-c3ccc(C(=N)N)o3)o2)c1`, the growth was -36.8% (active).

For the compound `CS(=O)(=O)c1nnc(-c2ccccc2)s1`, the growth was 103% (inactive).

As to `COc1ccc(C(=O)Cn2c(C(=O)c3ccc(OC)cc3)nc3ccccc32)cc1`, the growth is 21.5% (inactive).

Regarding `COc1cc(/C=C/C(=O)/C=C(O)/C=C/c2ccc(OC(=O)C34CC5CC(CC(C5)C3)C4)c(OC)c2)ccc1OC(=O)C12CC3CC(CC(C3)C1)C2`, the growth is 106% (inactive).

Consider `Nc1nc(N)c2c(n1)NC(c1cccc(Nc3ccnc4cc(C(F)(F)F)ccc34)c1)CC(c1ccccc1)=N2` (stereo not given), for which the growth was 54.2% (inactive).

With `Cc1ccc(/C=C/C(=O)c2cccc(OCCCOc3cccc(C(=O)/C=C/c4ccc(C)cc4)c3)c2)cc1`, the growth is 66.3% (inactive).

For the compound `CN1CCN(CCCOc2cccc3nc(Nc4ccc(F)c(F)c4)ccc23)CC1`, the growth is -83.8% (active).

Consider `CN1CCN(Cc2ccc(NC(=O)c3cncc(C#Cc4cnc(N)c5ncccc45)c3)cc2C(F)(F)F)CC1`, for which the growth is 16.3% (inactive).

Regarding `COc1ccc(C(=S)N2CCN(c3ccc(Cl)cc3)CC2)cc1`, the growth was 105% (inactive).

With `COc1cccc(NCc2nnc(Nc3ccc(Cl)cc3)c3ccccc23)c1`, the growth was 2.79% (active).

In the case of `Cn1c(=O)c2[nH]c(SCC(=O)Nc3ccc(C(=O)/C=C/c4ccccc4Cl)cc3)nc2n(C)c1=O`, the growth was 106% (inactive).

On to `COc1ccc(/C=C2\COc3ccc(O)cc3C2=O)cc1`, for which the growth is 103% (inactive).

`COC(=O)c1c2c(c(C)[n+]([O-])c1C)C(=O)C(NCc1ccc(OC)cc1)=CC2=O`: the growth is 15.1% (inactive).

Consider `COc1ccc(/C=C/C(c2cc(OC)c(OC)c(OC)c2)n2cncn2)cc1` (stereo not given), for which the growth was 84.2% (inactive).

With `COc1ccc2c(c1)c(/C(O)=C1\COC(=O)C1=O)cn2Cc1ccc(F)cc1`, the growth was 108% (inactive).

For the compound `Cc1c(Cl)cccc1C(=O)Nc1nc2c(s1)CN(C(=O)c1ccc(C(F)(F)F)cc1)CC2`, the growth is 28.4% (inactive).

For the compound `CCOC(=O)C#Cc1c(C(=O)OCC)nnn1Cc1ccc(C(F)(F)F)cc1`, the growth was 102% (inactive).

For the compound `CN1CCN(CC(=O)Nc2ccc3ncnc(Nc4ccc(Oc5cccc(C(F)(F)F)c5)c(Cl)c4)c3c2)CC1`, the growth was -5.89% (active).

For `Cc1cc2c(cc1C)N(C(=O)CCl)CC(=O)N2`, the growth is 71.6% (inactive).

Consider `O=C(N=Nc1c(O)[nH]c2ccccc12)Nc1ccc(F)cc1`, for which the growth was 100% (inactive).
